The values below come from the supplement of paper PMC9446081.

Hit rate of the full screen: of about 39,000 compounds, about 220 (0.56%) showed activity. This is one part of a sample in which actives are shown more often than they occur. Unmarked numbers belong to inactive results.
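Further: Wild-type cells incubated without shaking, value is the mean of two biological replicates.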

For the assay, the system named is Escherichia coli K-12 BW25113. The assay is described as follows: relative growth (OD600 normalised to plate interquartile mean) (fraction); higher = less growth inhibition, active = 0.2 or less. The following applies: 50 µM; LB; incubation time: overnight (16-24 h).
Turning to `CCCN(C)C[C@@H]1OCCCC[C@H](C)Oc2ccc(NC(=O)CCC(F)(F)F)cc2C(=O)N([C@@H](C)CO)C[C@@H]1C`, the relative growth was 1. To `C[C@@H]1CCCCO[C@H](CN(C)Cc2ccccc2)[C@H](C)CN([C@@H](C)CO)C(=O)c2cc(NS(=O)(=O)c3cccs3)ccc2O1` belongs 0.975; to `C[C@H](CO)N1C[C@H](C)[C@H](CN(C)C(=O)Nc2ccccc2)Oc2c(NC(=O)CCCCCC(=O)Nc3ccccc3N)cccc2C1=O`, 0.992; to `C[C@H](CO)N1C[C@H](C)[C@@H](CN(C)S(=O)(=O)c2ccc(F)cc2)Oc2ccc(NC(=O)c3ccncc3)cc2CC1=O`, 0.989. Then `CC(C)(C)c1cc2[nH]c(N)nc(=N)n2n1`, with 1.01. As for `NCC1OC(OC2C(CO)OC(OC3C(O)C(N)CC(N)C3OC3OC(CN)C(O)C(O)C3N)C2O)C(N)C(O)C1O.O=S(=O)(O)O.O=S(=O)(O)O.O=S(=O)(O)O` (stereo not drawn), the relative growth is 1.2. Then `Cc1noc(C)c1S(=O)(=O)Nc1cccc2c1O[C@@H](CN(C)Cc1ccccc1)[C@@H](C)CN([C@@H](C)CO)C2=O`, with 1.01. Then `COCC#Cc1ccc2c(c1)O[C@H](CN(C)C(=O)C1CCOCC1)[C@H](C)CN([C@@H](C)CO)S2(=O)=O`, with 1.01; and `C[C@@H]1CN([C@H](C)CO)S(=O)(=O)c2ccc(-c3cccc(C#N)c3)cc2O[C@@H]1CN(C)C(=O)c1ccncc1`, with 1; and `C[C@@H]1CN([C@H](C)CO)C(=O)CCCn2cc(nn2)CO[C@@H]1CN(C)Cc1ccc2c(c1)OCCN2C`, with 1.02. On to `C[C@H](CO)N1C[C@H](C)[C@@H](CN(C)Cc2cccc(F)c2)Oc2cc(C#CC3CC3)ccc2S1(=O)=O`, for which the relative growth is 1.04. Then `COCCNC(=O)C[C@@H]1C[C@@H]2c3cc(NS(C)(=O)=O)ccc3O[C@@H]2[C@H](CO)O1`, with 1; and `CC1(C)S[C@@H]2[C@H](NC(=O)[C@H](NC(=O)N3CCNC3=O)c3ccccc3)C(=O)N2[C@H]1C(=O)O`, with 0.0984 (active). To `COC1C(OC(N)=O)C(O)C(Oc2ccc3c([O-])c(NC(=O)c4ccc(O)c(CC=C(C)C)c4)c(=O)oc3c2C)OC1(C)C.[Na+]` (stereo not drawn) belongs 0.701; to `CN(C)CCC=C1c2ccccc2COc2ccc(CC(=O)O)cc21.Cl`, 0.0442 (active); to `CON=C(C(=O)NC1C(=O)N2C(C(=O)O)=C(C[N+]3(C)CCCC3)CSC12)c1csc(N)n1.[Cl-]` (stereo not drawn), 0.0437 (active). As to `CN(C)CCC=C1c2ccccc2CCc2ccccc21.Cl`, the relative growth was 0.976. Then `COc1ccc(CN(C)C[C@H]2OCCCC[C@H](C)Oc3ccc(NS(=O)(=O)c4ccc(C)cc4)cc3C(=O)N([C@@H](C)CO)C[C@@H]2C)cc1`, with 0.982.
